Reference: PubChem BioAssay AID1224904 (Broad Institute, 2016)
Several values for one entry are separate records, joined by “and”; a condition that tells them apart may be missing. Equal values may be shown once. The whole screen tested about 37,000 compounds, of which about 290 (0.78%) were called active. Another 10% or so got no clear call; they are omitted.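 How the source made its calls: active means mean inhibition of at least 10% in the main channel, exceeding the control channel by a set limit; inconclusive means inhibition of 10% or more but channel gap under a set limit; inactive means mean inhibition below 10%.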 The full list was thinned out, with actives kept by preference.

Assay: DUX4 transcriptional activity inhibition in cells – 293T cells, Gaussia and Italica luciferase, primary screen (AID 1224904);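 on activity change, negative = inhibition: 0% = median of neutral control wells and -100% = median of positive control wells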
Details: 293T-iDUX4 ZSCAN4-Gaussia luciferase reporter, 24 h, stronger effect = lower value, concentration not given here; for Gaussia minus Italica difference: measured here: selective DUX4 reporter inhibition
[1] = measured here: Italica tet-on control reporter

SMILES	activity change, negative = inhibition	activity change, negative = inhibition [1]	Gaussia minus Italica difference
COc1cc(CN2CC3(CN(S(=O)(=O)c4cn(C)cn4)C3)c3c(n(C)c4cc(OC)ccc34)[C@H]2CO)cc(OC)c1	-2.88% (inactive)	-0.316%	-2.57%
CCNC(=O)C[C@@H]1CC[C@@H]2[C@H](COC[C@H](O)CN2S(=O)(=O)c2ccc(Oc3ccccc3)cc2)O1	1.12% (inactive)	2.14%	-1.02%
N#Cc1ccc(-c2ccc(C3[C@@H]4CN(S(=O)(=O)c5ccc(F)cc5)C[C@H]3N4)cc2)cc1 (some centres not stated)	-15.8% (active)	11.7%	-27.5%
N#C[C@@H]1[C@@H](c2ccc(-c3ccccc3F)cc2)[C@@H](CO)N1C(=O)C1CC1	-3.2% (inactive)	-0.917%	-2.29%
O=C(CCN1CCCCC1)NCC[C@@H]1CC[C@H](NS(=O)(=O)c2cccc(Cl)c2)[C@H](CO)O1	5.38% (inactive)	-7.23%	12.6%
COc1ccc2c3c(n(C)c2c1)[C@H](CO)N(Cc1ccccc1F)CC31CN(C(=O)C2CCC2)C1	6.19% (inactive)	3.73%	2.45%
C[C@H]1CN([C@@H](C)CO)S(=O)(=O)c2ccc(-c3ccncc3)cc2O[C@H]1CN(C)S(C)(=O)=O	-0.678% (inactive)	4.8%	-5.48%
O=C(C1CCC1)N1C[C@@H]2N[C@H](C1)C2c1ccc(-c2cncnc2)cc1 (some centres not stated)	-25.8% (active)	-0.405%	-25.4%
C/C=C/c1ccc(C2[C@H]3CNC[C@@H]2N3C(=O)Nc2cc(F)ccc2F)cc1 (some centres not stated)	15.1% (inactive) and 2.98% (inactive)	3.89% and 2.36%	11.2% and 0.626%
COc1ccccc1-c1ccc2n(c1=O)C[C@@H]1[C@@H](CO)[C@H](C(=O)NCc3ccccc3Cl)N[C@H]21	-0.143% (inactive)	-7.51%	7.37%
CCCNC(=O)N1C[C@@H]2[C@H](c3ccccc31)[C@@H](CO)N2C(=O)NC(C)C	-3.62% (inactive)	0.166%	-3.78%
C[C@@H]1CN([C@H](C)CO)C(=O)c2c(c3ccccc3n2C)-c2ccccc2CO[C@@H]1CN(C)Cc1ccccc1C(F)(F)F	-42% (active)	-5.06%	-36.9%
O=C(C[C@H]1CC[C@@H]2[C@H](COC[C@@H](O)CN2C(=O)Nc2ccc(Cl)cc2)O1)NC1Cc2ccccc2C1	-9.05% (inactive)	-0.9%	-8.14%
COc1cccc(CNC(=O)C[C@@H]2CC[C@H]3[C@@H](COc4ccc(NC(=O)c5cccs5)cc4C(=O)N3C)O2)c1	-0.0474% (inactive)	-2.71%	2.66%
CN(C)C(=O)[C@@H]1[C@@H](CO)[C@@H]2Cn3c(cccc3=O)[C@H]1N2CC1CCCCC1	-1.56% (inactive)	-4.57%	3%
CCC(=O)N1CC2(C1)[C@@H](c1ccc(-c3ccc(C#N)cc3)cc1)[C@H](CO)N2C(C)=O	10.1% (inactive)	-1.24%	11.4%
Cn1cnc(CCNC(=O)C[C@H]2CC[C@H]3[C@@H](COC[C@H](O)CN3C(=O)C3CCCC3)O2)c1	4.42% (inactive)	-1.98%	6.41%
C[C@@H](O)C#Cc1ccc([C@@H]2[C@H]3CN(S(=O)(=O)c4ccccc4)CCCCN3[C@H]2CO)cc1	25.7% (inactive)	12.9%	12.9%
COc1ccccc1C#Cc1ccc([C@@H]2[C@@H](CO)N3CCCCN(S(C)(=O)=O)C[C@@H]23)cc1	-1.08% (inactive)	5.65%	-6.73%
COc1cccc(C(=O)N2C[C@@H]3[C@H](c4ccccc42)[C@H](CO)N3Cc2ccccc2F)c1	-0.575% (inactive)	3.46%	-4.03%
O=C(CC(F)(F)F)N1C[C@H]2[C@@H](c3ccccc31)[C@H](CO)N2C(=O)Cc1cccnc1	2.67% (inactive)	0.448%	2.22%
COc1cccc(CN2[C@H](CO)[C@@H]3c4ccccc4N(C(=O)c4ccncc4)C[C@@H]32)c1	-3.19% (inactive)	4.06%	-7.25%
CCCN1[C@H](C(=O)N2CCCCC2)[C@@H](CO)[C@@H]2Cn3c(ccc(-c4ccccc4F)c3=O)[C@@H]21	-5.69% (inactive)	-0.135%	-5.56%
OC[C@H]1[C@@H](c2ccc(C#CC3(O)CCCC3)cc2)[C@H]2CN(Cc3cncnc3)CCCCN21	13.2% (inactive)	12.8%	0.35%
N#C[C@@H]1[C@@H](c2ccc(C#Cc3cccc(F)c3)cc2)[C@H](CO)N1C(=O)C1CCOCC1	1.6% (inactive)	1.95%	-0.348%
CO[C@@H](CN(C)C(=O)Nc1ccc(F)cc1)[C@H](C)CN(Cc1ccccc1Cl)[C@@H](C)CO	1.39% (inactive)	-1.3%	2.69%
Cc1cc(C(=O)Nc2ccc3c(c2)C(=O)N(C)[C@H]2CC[C@H](CC(=O)NCC(F)(F)F)O[C@@H]2CO3)no1	-3.18% (inactive)	1.49%	-4.67%
COc1ccccc1CN1[C@@H]2CNC[C@H]1C2c1ccc(-c2cccc(C#N)c2)cc1 (some centres not stated)	2.24% (inactive) and -7% (inactive)	7.91% and -13.5%	-5.67% and 6.5%
Cc1ccccc1S(=O)(=O)N(C)C[C@@H]1OCc2ccccc2-c2c(n(C)c3ccccc23)C(=O)N([C@H](C)CO)C[C@H]1C	-34% (active)	-6.75%	-27.3%
